Measurements taken from the supplement of paper PMC6992640.
Where a name gives a salt, the structure may show the parent alone. ± gives the standard deviation of the averaged measurements.

Columns and labels:
Test in all cases: cell viability (% of vehicle); higher = less cytotoxic
Settings in all cases: 10 µM; 72 h
HCI01 = system: HCI01 (cells of a triple-negative basal-like breast cancer xenograft)
HCI03 = system: HCI03 (cells of an ER-positive luminal breast cancer xenograft)
HCI09 = system: HCI09 (cells of a triple-negative luminal androgen receptor type breast cancer xenograft)
HCI11 = system: HCI11 (cells of an ER-positive luminal breast cancer xenograft)
HCI13 = system: HCI13 (cells of an ER-positive luminal breast cancer xenograft)
HCI16 = system: HCI16 (cells of a triple-negative basal-like breast cancer xenograft)
UCD52 = system: UCD52 (cells of a triple-negative basal-like breast cancer xenograft)
WHIM2 = system: WHIM2 (cells of a triple-negative basal-like breast cancer xenograft)
WHIM30 = system: WHIM30 (cells of a triple-negative basal-like breast cancer xenograft)
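Also: PDX cells carrying CMV promoter-driven luciferase, viability read as total photon flux per second by IVIS imaging following D-luciferin, vehicle control 0.1% DMSO.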

Structure (SMILES) | cell viability (HCI01) | cell viability (HCI03) | cell viability (HCI09) | cell viability (HCI11) | cell viability (HCI13) | cell viability (HCI16) | cell viability (UCD52) | cell viability (WHIM2) | cell viability (WHIM30)
C[N+](C)(C)CC(O)CC(=O)O.[Cl-] (racemic) [DL-Carnitine HCl] | 111 ± 35 | 112 | 120 ± 37 | 101 | 113 ± 5.4 | 147 | 102 ± 13 | 114 ± 25 | 132 ± 11
O=C(NCC(O)CO)c1ccncc1Nc1ccc(I)cc1F (configuration not stated) | 72.8 ± 3.9 | 72.9 | 55.3 ± 28 | 83.1 | 64.4 ± 5.6 | 116 | 70.57 ± 0.44 | 41.9 ± 8.5 | 130 ± 14
Cc1nc(C(=O)NCC(=O)O)c(O)c2ccc(Oc3ccccc3)cc12 | 122 ± 2.7 | 189 | 88.7 ± 11 | 140 | 113 ± 4.4 | 88.2 | 107 ± 14 | 160 ± 8.2 | 116 ± 14
CNC1C(OC2C(OC3C(O)C(O)C(N=C(N)N)C(O)C3N=C(N)N)OC(C)C2(O)C=O)OC(CO)C(O)C1O.CNC1C(OC2C(OC3C(O)C(O)C(N=C(N)N)C(O)C3N=C(N)N)OC(C)C2(O)C=O)OC(CO)C(O)C1O.O=S(=O)(O)O.O=S(=O)(O)O.O=S(=O)(O)O (configuration not stated) [Streptomycin sulfate] | 82.6 ± 31 | 97.7 | 84.6 ± 5.9 | 82.9 | 90 ± 1.7 | 103 | 84.1 ± 3.6 | 81.8 ± 12 | 86.6 ± 7.4
CN(CCOc1ccc(CC2SC(=O)NC2=O)cc1)c1ccccn1.O=C(O)C=CC(=O)O (configuration not stated) [Rosiglitazone maleate] | 132 ± 20 | 115 | 94 ± 16 | 90.1 | 107.5 ± 0.5 | 99.6 | 105 ± 7.2 | 156 ± 25 | 136 ± 25
CC(C)NCC(O)COc1ccc(CCOCC2CC2)cc1.Cl (configuration not stated) [Levobetaxolol HCl] | 125 ± 30 | 104 | 112 ± 18 | 105 | 145 ± 15 | 127 | 109 ± 18 | 96.8 ± 13 | 114 ± 14
CC(N)(Cc1ccc(O)c(O)c1)C(=O)O (configuration not stated) [Methyldopa] | 95.3 ± 9.9 | 96.8 | 95.5 ± 7.2 | 63.1 | 126 ± 11 | 127 | 91.1 ± 2.8 | 112 ± 1.3 | 96.2 ± 3.6
O=C(O)CCCN1CCC(OC(c2ccc(Cl)cc2)c2ccccn2)CC1.O=S(=O)(O)c1ccccc1 (configuration not stated) [Bepotastine Besilate] | 155 ± 45 | 131 | 112 ± 1.6 | 96.6 | 121 ± 6.6 | 128 | 87.6 ± 21 | 87.7 ± 5.1 | 138 ± 10
NCC1OC(OC2C(N)CC(N)C(OC3OC(CO)C(O)C(N)C3O)C2O)C(N)CC1O (configuration not stated) [Tobramycin] | 112 ± 23 | 124 | 98.5 ± 5.4 | 83.1 | 58 ± 9.4 | 88 | 85.3 ± 6.8 | 122 ± 32 | 123 ± 5.3
O=C1NC(=O)C(c2ccccc2)(c2ccccc2)N1 [Phenytoin] | 106 ± 8.9 | 151 | 105.6 ± 0.89 | 108 | 113 ± 16 | 129 | 99 ± 5.9 | 118 ± 16 | 160 ± 25
Cl.c1ccc(CC2=NCCN2)cc1 [Tolazoline HCl] | 94.2 ± 1.9 | 100 | 92 ± 13 | 91.4 | 118 ± 8.5 | 115 | 92.7 ± 2.9 | 105 ± 5.3 | 87.3 ± 5
CN(C)CCCN1c2ccccc2CCc2ccccc21.Cl [Imipramine (hydrochloride)] | 104 ± 14 | 88.1 | 84.9 ± 5.2 | 60 | 95.1 ± 1.8 | 119 | 90.4 ± 7.2 | 82.5 ± 12 | 79.7 ± 8.5
CC(CN(C)C)CN1c2ccccc2CCc2ccccc21.O=C(O)/C=C\C(=O)O (configuration not stated) [Trimipramine (maleate)] | 99.2 ± 13 | 101 | 91.6 ± 9.4 | 69 | 92.2 ± 2.7 | 105 | 86.9 ± 1.5 | 77.6 ± 15 | 93.3 ± 1.9
C/C=C/C1=C(C(=O)O)N2C(=O)[C@@H](NC(=O)[C@H](N)c3ccc(O)cc3)[C@@H]2SC1 [Cefprozil] | 97.6 ± 3.2 | 174 | 103 ± 22 | 97 | 85.4 ± 1.5 | 115 | 107 ± 8.6 | 93.4 ± 26 | 115 ± 7.5
CC(S)C(=O)NCC(=O)O (configuration not stated) [Tiopronin (Thiola)] | 104 ± 4.1 | 109 | 54.6 ± 48 | 107 | 105 ± 18 | 99.3 | 93.7 ± 3.6 | 103 ± 14 | 115 ± 4.5
Br.Br.Br.Br.Br.Cc1cc(N2CCN(C3CNC(C(=O)N4CCSC4)C3)CC2)n(-c2ccccc2)n1.Cc1cc(N2CCN(C3CNC(C(=O)N4CCSC4)C3)CC2)n(-c2ccccc2)n1 (configuration not stated) [Teneligliptin hydrobromide] | 111 ± 3.1 | 95.2 | 82.5 ± 13 | 71.5 | 79.96 ± 0.58 | 88.2 | 82 ± 1.3 | 99 ± 20 | 88.4 ± 3.9
C1CNCCN1.C[C@@]12CC[C@H]3c4ccc(OS(=O)(=O)O)cc4CC[C@H]3[C@H]1CCC2=O [Estropipate] | 89.8 ± 7.5 | 173 | 81.6 ± 11 | 95.3 | 159 ± 20 | 104 | 104.03 ± 0.037 | 91.3 ± 27 | 98.27 ± 0.36
CCN1CCCC1CNC(=O)c1cc(S(N)(=O)=O)ccc1OC (configuration not stated) [Levosulpiride] | 127 ± 9.1 | 126 | 99.33 ± 0.17 | 98.2 | 77.9 ± 5.7 | 134 | 93.9 ± 1.6 | 109 ± 7.3 | 100 ± 7.4
COc1ccccc1N1CCN(CC(O)COc2cccc3ccccc23)CC1 (configuration not stated) [Naftopidil] | 116 ± 8.4 | 84.3 | 87.2 ± 14 | 107 | 103 ± 19 | 108 | 67.4 ± 2.8 | 89.8 ± 24 | 104 ± 12

Structure (SMILES) | cell viability (HCI01) | cell viability (HCI03) | cell viability (HCI09) | cell viability (HCI11) | cell viability (HCI13) | cell viability (HCI16) | cell viability (UCD52) | cell viability (WHIM2) | cell viability (WHIM30)
CCCC(CCC)C(=O)[O-].[Na+] [Valproic acid sodium salt (Sodium valproate)] | 190 ± 54 | 154 | 92 ± 18 | 140 | 111 ± 14 | 159 | 158 ± 42 | 105 ± 18 | 192 ± 10
CC(C)(C)NC(=O)NC(C(=O)N1CC2C(C1C(=O)NC(CC1CCC1)C(=O)C(N)=O)C2(C)C)C(C)(C)C (configuration not stated) [Boceprevir] | 100 ± 19 | 83.8 | 87.2 ± 6.2 | 101 | 72.5 ± 1.2 | 65.1 | 80.1 ± 16 | 80.7 ± 15 | 85.1 ± 8.9
CC(C)(C(=O)O)c1ccc(C(O)CCCN2CCC(C(O)(c3ccccc3)c3ccccc3)CC2)cc1.Cl (configuration not stated) [Fexofenadine HCl] | 127 ± 32 | 129 | 115 ± 1.6 | 96.4 | 131 ± 6.2 | 120 | 87.7 ± 9.4 | 84.5 ± 14 | 108 ± 14
CC(C)(C)NCC(O)c1ccc(O)c(CO)c1.O=S(=O)(O)O (configuration not stated) [Salbutamol Sulfate] | 103 ± 5.9 | 104 | 97.4 ± 19 | 90.5 | 106 ± 21 | 104 | 85.4 ± 4.9 | 92.9 ± 19 | 114 ± 6.2
O=C([O-])P(=O)([O-])[O-].[Na+].[Na+].[Na+] [Foscarnet Sodium] | 104 ± 20 | 96.7 | 98.1 ± 3.7 | 89.6 | 95.1 ± 6.7 | 133 | 86.4 ± 3 | 103 ± 11 | 126 ± 2.2
CNS(=O)(=O)Cc1ccc2[nH]cc(CCN(C)C)c2c1 [Sumatriptan] | 92.7 ± 1.9 | 119 | 84 ± 7.2 | 90.7 | 126 ± 3.5 | 110 | 98 ± 7.2 | 95.6 ± 19 | 110 ± 19
CN1CCC(=C2c3ccccc3CCc3sccc32)CC1.O=C(O)CC(O)C(=O)O [Pizotifen Malate] | 100 ± 41 | 105 | 74.7 ± 3.8 | 97.9 | 167 ± 21 | 111 | 82.7 ± 2.5 | 68.9 ± 11 | 173.9 ± 0.85
NCCCC(O)(P(=O)([O-])O)P(=O)(O)O.O.O.O.[Na+] [Alendronate] | 89.6 ± 12 | 123 | 85.1 ± 12 | 69.5 | 106 ± 5.1 | 109 | 94.7 ± 19 | 104 ± 5.2 | 97.5 ± 11
C[N+](C)(C)CC(O)CC(=O)[O-] [L-Carnitine inner salt] | 123 ± 44 | 119 | 99.8 ± 10 | 95.7 | 111.7 ± 1.1 | 114 | 103 ± 3.8 | 96.9 ± 13 | 103 ± 10
Oc1ccc(C2CNCCc3c2cc(O)c(O)c3Cl)cc1 (configuration not stated) [Fenoldopam] | 125 ± 16 | 101 | 107 ± 8.1 | 101 | 90.4 ± 2.4 | 124 | 110.5 ± 0.48 | 96.8 ± 13 | 126 ± 9.5
CCC1OC(=O)C(C)C(OC2CC(C)(OC)C(O)C(C)O2)C(C)C(OC2OC(C)CC(N(C)C)C2O)C(C)(O)CC(C)C(=NOCOCCOC)C(C)C(O)C1(C)O (configuration not stated) [Roxithromycin] | 138 ± 34 | 147 | 113 ± 25 | 101 | 133 ± 12 | 154 | 103 ± 2.8 | 103 ± 17 | 188 ± 29
CCCN1CCCCC1C(=O)Nc1c(C)cccc1C.Cl (configuration not stated) [Ropivacaine HCl] | 98.4 ± 14 | 128 | 96 ± 5.6 | 86 | 96.2 ± 3.2 | 121 | 90.97 ± 0.57 | 92.8 ± 8.5 | 97.5 ± 4.7
NNC(=O)c1ccncc1 [Isoniazid] | 97.4 ± 7.2 | 109 | 92.6 ± 10 | 87.2 | 119 ± 13 | 127 | 72.6 ± 13 | 95.6 ± 4 | 114 ± 3.3
O=C(O)Cc1cc(I)c(Oc2ccc(O)c(I)c2)c(I)c1 [Tiratricol] | 112 ± 48 | 99 | 82.8 ± 6.7 | 87.2 | 42.5 ± 4.2 | 97.2 | 75.6 ± 7.3 | 103 ± 20 | 115 ± 6.8
CCn1cc(C(=O)O)c(=O)c2cc(F)c(N3CCN(C)CC3)cc21.CS(=O)(=O)O [Pefloxacin Mesylate] | 92.2 ± 33 | 137 | 105.3 ± 0.55 | 103 | 160 ± 5.2 | 153 | 113 ± 2.6 | 80.5 ± 16 | 144 ± 11
O=C(O)C=Cc1ccc(Cn2ccnc2)cc1 [Ozagrel] | 95.1 ± 6.6 | 145 | 90.9 ± 16 | 106 | 116 ± 6.6 | 98.4 | 88 ± 3.2 | 97.8 ± 2.4 | 87.2 ± 20
O=C(O)c1ccccc1O [Salicylic acid] | 106 ± 7.3 | 114 | 138 ± 62 | 116 | 99.1 ± 7 | 98.3 | 120 ± 16 | 95.1 ± 13 | 118 ± 23
Cc1cc(C=CC#N)cc(C)c1Nc1ccnc(Nc2ccc(C#N)cc2)n1 [Rilpivirine] | 122 ± 9.4 | 111 | 96.5 ± 4.4 | 96.3 | 122 ± 0.84 | 83.9 | 85.5 ± 8.7 | 93.7 ± 11 | 110 ± 28
CCCCCCCCCCCC(CC1OC(=O)C1CCCCCC)OC(=O)C(CC(C)C)NC=O (configuration not stated) [Orlistat] | 126.7 ± 0.42 | 122 | 123 ± 42 | 110 | 97.6 ± 13 | 81.3 | 76.1 ± 1 | 79.1 ± 21 | 123 ± 6.8
